# From PubChem BioAssay
# Activity calls are given as the source filed them.
# Legend:
# [1] = anti-His antibody binders, primary screen, artefact control for SMM control protein annotation, biochemical, small-molecule microarray, 635 nm fluorescence (AID 1128); conditions: anti-His Alexa647 antibody binding, higher = more signal;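 note: score merges feature fluorescence with signal-to-noise for each printed compound spot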
# [2] = system: Human papillomavirus type 1a E7 protein (residues 1-88); test: HPV1a E7 small-molecule binders, primary screen, biochemical, small-molecule microarray, residues 1-88, 635 nm (AID 1129); conditions: small-molecule microarray binding, fluorescence 635 nm; higher = more signal
# [3] = molecular target: Focal adhesion kinase 1 (Homo sapiens) (UniProt Q05397); test: small-molecule microarray binders of FAK, primary screen, biochemical, 635/667 nm fluorescence, BSA, DTT (AID 1130); conditions: PTK2 binding, 635 nm fluorescence, higher = more signal;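 note: composite of spot emission at 667 nm and signal to noise over triplicate slides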
# Sequence of Focal adhesion kinase 1 (Homo sapiens) (Q05397 whole entry, looked up): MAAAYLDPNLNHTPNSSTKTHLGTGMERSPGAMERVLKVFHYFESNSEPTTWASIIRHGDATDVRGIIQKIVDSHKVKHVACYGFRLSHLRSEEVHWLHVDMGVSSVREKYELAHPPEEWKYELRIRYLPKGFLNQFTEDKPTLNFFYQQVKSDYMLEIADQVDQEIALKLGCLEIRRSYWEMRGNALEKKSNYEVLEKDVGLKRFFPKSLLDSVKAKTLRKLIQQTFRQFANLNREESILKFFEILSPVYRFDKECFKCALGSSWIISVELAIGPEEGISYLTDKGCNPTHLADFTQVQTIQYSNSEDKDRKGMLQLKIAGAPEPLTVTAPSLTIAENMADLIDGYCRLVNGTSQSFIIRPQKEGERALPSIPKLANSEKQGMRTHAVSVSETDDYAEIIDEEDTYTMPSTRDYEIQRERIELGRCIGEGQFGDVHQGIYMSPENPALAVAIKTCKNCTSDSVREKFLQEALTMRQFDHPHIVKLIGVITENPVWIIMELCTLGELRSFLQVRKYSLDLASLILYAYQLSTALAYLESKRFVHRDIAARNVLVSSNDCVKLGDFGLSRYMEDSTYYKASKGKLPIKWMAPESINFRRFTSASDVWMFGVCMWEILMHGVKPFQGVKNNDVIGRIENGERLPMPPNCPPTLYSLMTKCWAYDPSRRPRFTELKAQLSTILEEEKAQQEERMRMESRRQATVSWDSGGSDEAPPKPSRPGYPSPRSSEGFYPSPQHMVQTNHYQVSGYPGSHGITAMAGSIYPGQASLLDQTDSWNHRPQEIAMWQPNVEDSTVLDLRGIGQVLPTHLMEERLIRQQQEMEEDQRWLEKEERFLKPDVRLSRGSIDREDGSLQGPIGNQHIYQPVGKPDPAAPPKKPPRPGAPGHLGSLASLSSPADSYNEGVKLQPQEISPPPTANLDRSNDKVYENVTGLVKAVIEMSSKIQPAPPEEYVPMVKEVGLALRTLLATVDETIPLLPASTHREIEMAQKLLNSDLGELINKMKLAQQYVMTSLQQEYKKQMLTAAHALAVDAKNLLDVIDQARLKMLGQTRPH
# [4] = system: Fibrinogen (Alexa647-labelled); test: fibrinogen binders on compound microarrays, profiling panel, artefact control for SMM control-protein annotation, biochemical, small-molecule microarray, 635/667 nm fluorescence (AID 1131); conditions: fibrinogen-A647 binding fluorescence, higher = more signal;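 note: z-score merges 667 nm fluorescence with per-spot signal-to-noise over triplicate slides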
# [5] = molecular target: Follistatin (Homo sapiens) (UniProt P19883); test: follistatin binders on small-molecule microarrays, primary screen, biochemical, small-molecule microarray, 635/667 nm fluorescence (AID 1132); conditions: FST binding, 635 nm fluorescence, higher = more signal
# Sequence of Follistatin (Homo sapiens) (P19883 whole entry, looked up): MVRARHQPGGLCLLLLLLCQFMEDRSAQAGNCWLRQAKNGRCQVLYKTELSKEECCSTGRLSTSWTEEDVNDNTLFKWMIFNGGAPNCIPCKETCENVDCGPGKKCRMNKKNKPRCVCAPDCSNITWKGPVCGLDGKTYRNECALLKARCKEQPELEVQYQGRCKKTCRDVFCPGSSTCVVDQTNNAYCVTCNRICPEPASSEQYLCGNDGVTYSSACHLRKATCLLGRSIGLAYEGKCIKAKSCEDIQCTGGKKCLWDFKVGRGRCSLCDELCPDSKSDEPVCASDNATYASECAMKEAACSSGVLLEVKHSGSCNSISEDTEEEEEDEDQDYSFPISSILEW
# [6] = molecular target: Fibroblast growth factor 2 (Homo sapiens) (UniProt P09038); test: FGF2 binders on small-molecule microarrays, primary screen, biochemical, small-molecule microarray, 635/667 nm fluorescence (AID 1133); conditions: small-molecule microarray binding, FGF2, fluorescence 635/667; higher = more signal
# Sequence of Fibroblast growth factor 2 (Homo sapiens) (P09038 whole entry, looked up): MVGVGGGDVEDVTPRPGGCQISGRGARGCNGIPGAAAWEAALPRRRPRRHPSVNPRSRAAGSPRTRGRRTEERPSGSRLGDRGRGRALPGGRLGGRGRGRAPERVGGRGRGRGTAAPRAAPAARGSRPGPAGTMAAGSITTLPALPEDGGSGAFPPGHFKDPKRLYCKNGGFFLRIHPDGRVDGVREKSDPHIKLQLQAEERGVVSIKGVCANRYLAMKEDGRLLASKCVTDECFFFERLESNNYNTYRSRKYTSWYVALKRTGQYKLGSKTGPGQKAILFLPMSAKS
# [7] = mitochondrial membrane potential change in A549 cells, profiling panel, cell-based, JC-1 fluorescence, basal, 24 h, 100 nL (AID 1138); conditions: higher = more signal;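 note: A549 lung adenocarcinoma cells under basal conditions with no added stimulus; test concentration not given here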
# Lefty1 = Lefty1 binders on small-molecule microarrays, primary screen, biochemical, small-molecule microarray, 635/667 nm fluorescence (AID 1139); conditions: small-molecule microarray binding, fluorescence 635/667; higher = more signal
# [8] = system: wheat germ agglutinin (Triticum aestivum), Alexa647-labelled; test: wheat germ agglutinin binders on compound microarrays, profiling panel, artefact control for SMM control-protein annotation, biochemical, small-molecule microarray, 635/667 nm fluorescence (AID 1140); conditions: WGA-A647 binding, 635 nm fluorescence, higher = more signal;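 note: score merges 667 nm feature emission with signal to noise over triplicate slides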
# [9] = molecular target: Luciferin 4-monooxygenase (Photinus pyralis) (UniProt P08659); test: firefly luciferase enzyme inhibitors, primary screen, biochemical, luminescence, purified enzyme, 2006 set (AID 1141); conditions: SteadyGlo luminescence, 30 min, higher = more signal, called active from +8 up or from −8 down;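 note: cell-free assay with purified firefly luciferase at 100 ng per well in PBS; test concentration not given here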
# Sequence of Luciferin 4-monooxygenase (Photinus pyralis) (P08659 whole entry, looked up): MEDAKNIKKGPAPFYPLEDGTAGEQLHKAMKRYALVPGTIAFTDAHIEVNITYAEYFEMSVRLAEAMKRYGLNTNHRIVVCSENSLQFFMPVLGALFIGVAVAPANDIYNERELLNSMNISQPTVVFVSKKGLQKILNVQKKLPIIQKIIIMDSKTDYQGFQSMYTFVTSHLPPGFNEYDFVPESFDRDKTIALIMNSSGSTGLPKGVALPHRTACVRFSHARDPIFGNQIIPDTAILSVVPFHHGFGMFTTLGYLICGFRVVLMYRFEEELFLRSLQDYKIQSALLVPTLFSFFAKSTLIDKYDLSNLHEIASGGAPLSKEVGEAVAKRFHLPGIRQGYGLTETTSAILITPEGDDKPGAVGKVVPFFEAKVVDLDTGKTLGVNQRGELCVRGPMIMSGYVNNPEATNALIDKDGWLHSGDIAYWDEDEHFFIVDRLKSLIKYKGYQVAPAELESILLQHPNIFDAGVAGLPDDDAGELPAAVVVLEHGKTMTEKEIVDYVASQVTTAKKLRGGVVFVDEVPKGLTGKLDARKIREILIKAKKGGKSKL
SMILES,composite z-score [1],composite z-score [2],composite z-score [3],composite z-score [4],composite z-score [5],composite z-score [6],z-score [7],composite z-score (Lefty1),composite z-score [8],z-score [9]
C#CCN1[C@@H](Cc2ccc(O)cc2)C(=O)O[C@H](Cc2ccccc2)[C@@H]1/C=C/C1CC1,-0.0341,-0.521,-0.102,0.123,0.623,0.571,-1.76,0.165,-0.202,-0.407 (inactive)
CO[C@H]1O[C@H](CO)[C@@H](OC(=O)Nc2ccccc2-c2ccccc2)[C@H](OC(=O)Nc2ccccc2-c2ccccc2)[C@@H]1OC(=O)Nc1ccccc1-c1ccccc1,0.747,1.23,0.993,0.906,1.2,0.814,-0.00054,0.55,0.827,-0.858 (inactive)
C[N+](C)(C)CCCC[C@@H]1NC(=O)[C@H]2C[C@@H](C(=O)NCCCCCCNC(=O)CS)[C@@H](c3ccc(O)cc3)N2C1=O,1.44,-0.0478,-0.103,-2.2,1.36,0.247,-0.459,0.0544,-1.07,0.24 (inactive)
CC(C)NC(=O)[C@@]1(Cc2ccccc2I)c2ccccc2C(=O)N(Cc2ccccc2Cl)[C@H]1c1ccc(CO)cc1,2.99,1.2,0.252,0.443,1.19,0.566,1.46,0.443,0.858,-0.577 (inactive)
O=C1NC(=O)C2C1C=CC(C(O)C=Cc1ccc([N+](=O)[O-])cc1)N2Nc1ccc(Cl)cc1Cl (stereo not given),1.72,1.11,0.0716,0.646,1.04,-0.18,0.408,-0.443,0.957,-3.39 (inactive)
NC(=O)NCC#Cc1ccc2c(c1)[C@]1(C(=O)N2)[C@H](C(=O)O)[C@H]2C(=O)O[C@H](c3ccccc3)[C@H](c3ccccc3)N2[C@@H]1c1ccc(O)cc1,0.0795,0.0885,0.06,0.972,1.31,0.153,-1.01,0.654,0.642,-1.5 (inactive)
COC(=O)[C@]1(CCC(=O)OC(C)(C)C)N=C(c2ccc(OCCCO)cc2)O[C@@H]1c1ccccc1,2.76,0.527,-0.239,-0.233,0.263,0.16,0.804,-0.657,0.197,-2.77 (inactive)
C=C(CCCC)/C(=C/C[C@H](OC(C)=O)c1ccc(OCCO)cc1)c1cnc2ccccc2c1,0.91,0.78,-0.115,0.387,0.735,0.623,0.649,1.15,0.869,-0.126 (inactive)
O=C1NC(=O)C2C1C=CC(C(O)c1ccc(I)cc1)N2Nc1ccccn1 (stereo not given),2.1,0.134,0.675,0.791,0.367,-0.109,-0.279,-0.19,1.23,-0.759 (inactive)
CCOC(=O)C[C@H]1[C@H](OC(=O)c2cc3ccccc3oc2=O)[C@@H](NC(=O)CC(C)C)c2cc(OCCCO)ccc2N1C(=O)c1ccccc1,0.615,0.926,0.399,0.595,0.478,0.427,-0.399,0.696,0.634,-0.291 (inactive)
COC(=O)[C@@]1(Cc2ccccc2)[C@H]2c3cc(C(=O)N(C)C)n(Cc4ccc(OC)c(OC)c4)c3C[C@H]2CN1C(=O)c1ccccc1,1.81,1.27,0.561,1.01,0.385,-0.588,0.134,0.0922,0.995,1.29 (inactive)
[N-]=[N+]=Nc1ccccc1[C@H]1OC(c2ccc(OCCCO)cc2)=N[C@@]1(Cc1ccccc1)C(=O)N1CCOCC1,2.22,1.21,0.68,0.974,1.38,1.66,-0.254,0.511,1.09,-5.58 (inactive)
O=C(O)[C@@]1(CCS(=O)(=O)c2ccccc2)N=C(c2ccc(OCCCO)cc2)O[C@H]1c1ccccc1,2.65,0.23,0.264,0.993,0.265,-0.761,0.175,-0.387,0.763,-1.56 (inactive)
O=C(NCc1ccccc1)[C@@H]1c2ccccc2C(=O)N(C2Cc3ccccc3C2)[C@H]1c1ccc(CO)cc1,0.526,1.17,0.166,0.299,0.957,0.892,0.353,0.459,1.1,0.111 (inactive)
O=C1OCC=C[C@H]2OC34C=CCN(Cn5nnc6ccccc65)C(=O)[C@H]3N(CCCCCO)C(=O)[C@@H]4[C@@H]12 (stereo not given in full),0.181,-0.185,-0.34,-0.566,-0.997,-0.846,-1.47,-0.992,1.25,0.365 (inactive)
CCOC(=O)C1=CC[C@H]2C(=O)N(c3ccccc3)C(=O)[C@@H]12,2.18,1.32,0.291,1.04,1.24,0.385,-1.44,0.655,0.56,0.332 (inactive)
CN1C(=O)C2C=CC(C(O)c3ccccc3)N(N3CCCCC3)C2C1=O (stereo not given),0.841,1.04,0.352,0.412,0.602,-0.234,0.0958,0.0104,0.573,-0.136 (inactive)
COCCOC(=O)N1C(=O)[C@@]2(c3cc(C#CCCO)ccc31)[C@H](c1ccc(O)cc1)N1[C@H](c3ccccc3)[C@H](c3ccccc3)OC(=O)[C@H]1[C@@H]2C(=O)N1CCN(c2ncccn2)CC1,1.34,1.25,1.26,0.959,1,0.986,0.00649,0.883,0.932,0.832 (inactive)
COc1ccc([C@H]2C[C@H]3C(I)=C[C@@H]2C(=O)[C@]32CO2)cc1,-0.608,-0.658,-0.449,-0.193,0.762,1.14,1.1,0.983,0.24,-0.303 (inactive)
C#CCN1[C@H](/C=C/C2CC2)[C@H](Cc2ccccc2)OC(=O)[C@@H]1Cc1ccccc1,0.924,0.743,0.229,0.884,0.578,0.242,3.8,0.536,-0.153,-0.373 (inactive)
COc1ccc(C(=O)Nc2cccc(CN3C(=O)[C@]4(O[C@H](CCn5cc(CCO)nn5)[C@@H]([Si](C)(C)c5ccc(OC)cc5)[C@@H]4C)c4ccccc43)c2)cc1,-0.0471,1.09,0.258,0.757,1.29,0.188,-1.11,0.834,0.351,-0.1 (inactive)
